In all, about 6,200 compounds went through this assay and about 2,900 (47%) were called active. No stated cut-off is given here; in the data, active means inhibition above about 50%; inactive means the rest. The set was probably picked from earlier hits. This is one part of the list.
Experiment: Mycobacterium tuberculosis growth inhibition, primary screen (AID 1259343)
Details: inhibition: at 10 µM, hits give high values; outcome: 10 uM

Row | SMILES | inhibition
1 | CC(CCc1ccccc1)NC(=O)c1c(O)nc2sccn2c1=O (stereo not given) | 62.6% (active)
2 | CCN(CC)c1cc(-c2ccccc2)nc(SCc2cccc(C(=O)O)c2)n1 | 8.57% (inactive)
3 | Fc1ccccc1COc1ccccc1CNc1nn[nH]n1 | 57.1% (active)
4 | CCCc1cc(=O)[nH]c(-n2nc(C)cc2NC(=O)Cc2ccc(OC)c(OC)c2)n1 | 98.9% (active)
5 | C=CCC1SC(=NN=Cc2cccs2)NC1=O (stereo not given) | 22.9% (inactive)
6 | Cc1sc(NC(=O)CC(C)(C)CC(=O)Nc2sc(C)c(C)c2C(=O)O)c(C(=O)O)c1C | 29.4% (inactive)
7 | O=S(CSc1nc(Br)ns1)c1nc(Br)ns1 (stereo not given) | 102% (active)
8 | O=C(Cn1nnc(-c2cccs2)n1)c1ccc(Cl)s1 | 77.8% (active)
9 | Cc1cc(NCCN(C)C)n2nc(C(F)(F)F)c(-c3ccccc3)c2n1 | 45% (inactive)
10 | FC(F)(F)COCCCn1nnc(-c2ccsc2)n1 | 79.5% (active)
11 | COc1ccc(N(CC(F)(F)F)C(=O)CCl)cc1 | 84.1% (active)
12 | O=C(COc1ccccc1)N1CCc2ccc(O)cc2C1 | 68.5% (active)
13 | CC(=O)N(C)c1ccc(NC(C)c2ccc(F)c(F)c2)cc1 (stereo not given) | 20% (inactive)
14 | CCCCNC(=O)CSc1nnc(Nc2ccc(CC)cc2)s1 | 45.2% (inactive)
15 | C#CCCC(C#N)(C#N)c1ncc(-c2ccc(OC)cc2)cn1 | 43% (inactive)
16 | CCc1ccc(C(O)c2ncc(-c3ccc(C)cc3)[nH]2)cc1 (stereo not given) | 1.21% (inactive)
17 | Cc1ccc(C)c2c(C)c(C(=O)NCC3(C)CCCO3)oc12 (stereo not given) | 38.4% (inactive)
18 | Oc1cccc2ccc(/C=C/c3ccccc3OC(F)F)nc12 | 100% (active)
19 | C=C(C)CSc1n[nH]c(=S)s1 | 58.8% (active)
20 | Cc1ccc(OCCCCNC(=O)c2ccc(Br)o2)cc1 | 92.2% (active)
21 | Cc1ccc2nc(/C(Cl)=C/c3cccc(OCc4cccc(C#N)c4)c3)cc(=O)n2c1 | 32.1% (inactive)
22 | CN(CCC(O)c1ccccc1)C(=O)c1ccc(Cl)s1 (stereo not given) | 13.2% (inactive)
23 | Cc1ccc2c(c1)CCCN2C(=O)/C=C/c1ccco1 | 44.5% (inactive)
24 | CC(OC(=O)c1ccc(OCC2CCCO2)cc1)C(=O)Nc1nc(-c2ccc(F)c(F)c2)cs1 (stereo not given) | 100% (active)
25 | O=C1/C(=C\c2ccc(Cl)cc2)COc2ccccc21 | 93.1% (active)

Row | SMILES | inhibition
26 | CN(Cc1ccc(F)cc1)C(=O)NCc1ccc2c(c1)OCO2 | 67.4% (active)
27 | Cc1cc(C=C2Sc3ccccc3N2C)cc(C)[n+]1-c1ccccc1 | 41.1% (inactive)
28 | Cc1nn(C)c(C)c1C(=O)NNc1cccc(Cl)c1 | -9.93% (inactive)
29 | CCC(=O)NC(=S)Nc1ccc(C(=O)NC(C)(C)C)cc1 | 37.3% (inactive)
30 | Fc1ccc(OCc2noc(-c3cccs3)n2)c(Br)c1 | -15.9% (inactive)
31 | COc1ccc(CC2CCN(S(=O)(=O)c3ccc(Cl)cc3)CC2)cc1 | 56.9% (active)
32 | CC(C)CSc1nnc(-c2cccc([N+](=O)[O-])c2)o1 | 97.8% (active)
33 | Cc1ccc2sc(NNC(=O)c3cc(=O)c4ccccc4o3)nc2c1C | 72.2% (active)
34 | CN(C(=O)/C=C/c1ccc([N+](=O)[O-])s1)c1ccccc1 | 6.56% (inactive)
35 | c1ccc(Cc2nnc3sc(-c4ccco4)nn23)cc1 | 21.3% (inactive)
36 | CCOC(=O)C(C)Sc1ncnc2c1nnn2Cc1ccc(Cl)cc1 (stereo not given) | 50.4% (active)
37 | Cc1ccc(N=Cc2c(Nc3ccccc3)nc3c(C)cccn3c2=O)cc1 | -12% (inactive)
38 | CC(NS(=O)(=O)CC1CCCCC1)c1cc2ccccc2o1 (stereo not given) | 91.2% (active)
39 | Cc1ccc(C)c2[nH]c(=O)c(CCNC(=S)NCCc3ccccc3)cc12 | 51.5% (active)
40 | Cc1ccc(-c2c(C)nn3c(NCc4cccnc4)cc(C)nc23)cc1 | 30.6% (inactive)
41 | O[N+]1=CC=CCC1=S.On1ccccc1=S.[Zn] | 102% (active)
42 | FC(F)Oc1ccc(-c2csc(=Nc3cccnc3)n2C2CC2)cc1 | 80.6% (active)
43 | CC(OC(=O)c1ccc([N+](=O)[O-])o1)C(=O)Nc1ccccc1OC(F)F (stereo not given) | 101% (active)
44 | Cc1ccccc1C(=O)OC1CCCN(C)C1 (stereo not given) | -3.69% (inactive)
45 | CCN1CCc2c(sc(NC(=O)c3ccccc3)c2-c2nc3ccccc3s2)C1 | 100% (active)
46 | CCC1CCCCN1C(=O)c1ccc(-c2ccc(F)cc2)s1 (stereo not given) | 94.5% (active)
47 | Cc1cc(Cl)cc(C)c1OCC(=O)NNc1ccc(F)cc1 | 96.3% (active)
48 | O=C(NS(=O)(=O)c1ccc(Cl)s1)c1sc2cc(Cl)ccc2c1Cl | 77.9% (active)
49 | CC(C)(C)C(=O)NC(=S)NC1=CC2N=C(c3ccncc3)OC2C=C1 (stereo not given) | 54.2% (active)
50 | COc1ccc(/C=C/c2nc3cc(C)ccc3s2)cc1O | 23.6% (inactive)

Row | SMILES | inhibition
51 | Cc1cnc(NC(=O)CCc2nc(C(C)(C)C)no2)s1 | -2.31% (inactive)
52 | NC(=O)C1CCN(C(=O)CCc2ccsc2)CC1 | 90.9% (active)
53 | O=C(O)c1cc([N+](=O)[O-])ccc1NCCCc1ccccc1 | -0.63% (inactive)
54 | Cc1ccc(-c2noc(-c3ccc(Br)o3)n2)cc1 | 55.7% (active)
55 | CC(=O)Nc1ccc(NC(=O)Cn2nc(C)c([N+](=O)[O-])c2C)cc1 | 92.6% (active)
56 | CCc1nc2c(c(=O)c3ccccc3n2C)c(=O)n1CCc1ccccc1 | -31.8% (inactive)
57 | CCCc1cc(=O)[nH]c(-n2nc(C)cc2N)n1 | 101% (active)
58 | O=C(OCc1cc2c(cc1Br)OCO2)c1cccc(O)c1 | -12.8% (inactive)
59 | CCCCCCc1ccc(C(=O)N2CCSC2c2ccncc2)cc1 (stereo not given) | 95.1% (active)
60 | O=C(Nc1nc2ccc3ccccc3c2s1)c1ccccc1 | 61.4% (active)
61 | COc1ccc(NC(=O)c2ccc3c(c2)NC(=O)C(C)S3)cc1 (stereo not given) | 57.4% (active)
62 | CN(Cc1ccsc1)C(=O)Nc1ccc(C(F)(F)F)cc1 | 44.2% (inactive)
63 | CC(C)C1=NOC(c2nc(C(C)c3ccccc3)no2)C1 (stereo not given) | 30.4% (inactive)
64 | Cc1nc(NCCNC(=O)Nc2ccc(F)c(Cl)c2)cc(N2CCCC2)n1 | 58.8% (active)
65 | O=C(CSc1nncs1)Nc1ccc2oc3ccccc3c2c1 | 92.2% (active)
66 | Cn1c(=NN=CC(Cl)=Cc2ccccc2)sc2ccccc21 | 88.7% (active)
67 | Fc1ccccc1CCNc1ncnc2ccc(Cl)cc12 | 60.7% (active)
68 | OC(c1ccc(Cl)c(Cl)c1)c1ncc(-c2cccc(F)c2)[nH]1 (stereo not given) | 23.7% (inactive)
69 | CC(C)c1ccc(-c2nnc(N)s2)cc1 | 72.1% (active)
70 | CCOc1cccc(OCc2nc(-c3ccco3)oc2C)c1 | 75.2% (active)
71 | CCc1cc(=O)[nH]c(-n2nc(C)cc2NC(=O)C2CC(=O)N(c3ccc(C)c(C)c3)C2)n1 (stereo not given) | 101% (active)
72 | Cc1cc(NC(=O)CN2CCN(CC3CCCO3)CC2)ccc1Cl (stereo not given) | 66.5% (active)
73 | Clc1ccc(OCC2CCCNC2)c2ccccc12 (stereo not given) | 77.8% (active)
74 | CC(Nc1ccc(OCC(F)(F)F)cc1)C(=O)Nc1ccc(Cl)cn1 (stereo not given) | 97% (active)
75 | Cc1ncc(CN(C)C(=O)c2ccc(Cl)c(Cl)c2O)s1 | 45.2% (inactive)

Row | SMILES | inhibition
76 | N#Cc1cccnc1N1CCC(CCc2ccc(O)cc2)CC1 | 93.1% (active)
77 | CC1CCc2nc(NC(=O)Cc3c(F)cccc3Cl)sc2C1 (stereo not given) | 59.4% (active)
78 | CN(Cc1ccc(F)cc1)Cc1nc(Cc2ccccc2Cl)no1 | 89.3% (active)
79 | Cc1cccc(-c2ccc(NC(=O)C3CCN(Cc4cnc(N(C)C)s4)CC3)cc2)c1 | 88.2% (active)
80 | c1ccc(CN2CCN(c3nc(-c4cccnc4)nc4ccccc34)CC2)cc1 | 26.4% (inactive)
81 | O=S(=O)(NCCc1cccc(Cl)c1)N1CCCCCC1 | 21.7% (inactive)
82 | CCn1ncc(CN2CCCC(C(=O)Nc3cccc(-c4cc5ccccc5[nH]4)c3)C2)c1C (stereo not given) | 24.9% (inactive)
83 | Cc1noc(CNc2cc(Cl)ccc2Oc2ccccc2)n1 | 33.9% (inactive)
84 | Oc1ccccc1CN1CCCn2cccc2C1c1cccc(C(F)(F)F)c1 (stereo not given) | 22.1% (inactive)
85 | Fc1ccc(/C=C/c2nnc(-c3ccccc3Cl)o2)cc1 | 42.9% (inactive)
86 | Cc1cc(=O)[nH]c(-n2nc(-c3cccs3)cc2NC(=O)c2c(F)cccc2Cl)n1 | 99.6% (active)
87 | Cc1ccc(Cl)cc1N1CCN(C(=O)Nc2nncs2)CC1 | 2.42% (inactive)
88 | Fc1cc(NCc2ccccc2)nc(NCc2ccccc2)n1 | 13.7% (inactive)
89 | Cc1ncc(CNC(=O)N2CCC(C(C)C)CC2)s1 | -9.36% (inactive)
90 | Cc1cccc(C)c1OCc1cc(C(=O)N2CCCC(c3ccccc3)C2)no1 (stereo not given) | 47.2% (inactive)
91 | Cn1nnc2c(Nc3ccc(Nc4ccccc4)cc3)ncnc21 | 9.73% (inactive)
92 | O=C(NCC1CCCc2ccccc21)c1ccccn1 (stereo not given) | 3.26% (inactive)
93 | O=C1C(=Cc2ccc(N3CCCCC3)cc2)COc2ccccc21 | 53% (active)
94 | O=S(=O)(CCCOc1ccc2c(c1)OCO2)NC1CCCCCC1 | 93% (active)
95 | CCNC(=O)Cc1csc(SCc2ccc(C)cc2)n1 | 72.3% (active)
96 | CCc1c(C)nc(-n2nc(C)cc2NC(=O)C(CC)c2ccccc2)[nH]c1=O (stereo not given) | 12.6% (inactive)
97 | CC1CCCCC1Nc1ccc2nnc(C(F)(F)F)n2n1 (stereo not given) | 22.4% (inactive)
98 | O=c1[nH]c2sc3c(c2c2ncnn12)CCCC3 | -17.8% (inactive)
99 | Brc1ccc2c(c1)CN(Cc1ccc3c(c1)OCO3)CO2 | 1.53% (inactive)
100 | COc1ccc(N2CCN(Cc3cc(C)c(C)cc3O)CC2)cc1 | 83.8% (active)

Reference: PubChem BioAssay AID1259343 (VanderVen Lab, College of Veterinary Medicine, Cornell …, 2017)
